Hit rate of the full screen: of about 48,000 compounds, about 13,000 (27%) showed an effect of 50% or more. The list shows a part of the results.
What follows are molecules tested on Wolbachia pipientis (assay: Anti-Wolbachia Cell-Based Screen). Conditions: 5 µM.
Type: functional
Design: scale not given: in the data most compounds retested in dose-response had high values
In the case of Cc1n[nH]c(C)c1CCNC(=O)Nc1ccc2c(c1)COC2, the “Percent Effect” value is reported as -11.47%. With CCCc1cc(C(=O)N2C[C@H](O)[C@@H](N3CCCC3)C2)ccn1 the “Percent Effect” value was -25.18%. In the case of COCc1cccc(C(=O)N2CCN(C3=NCC(C)(C)S3)CC2)c1, the “Percent Effect” value is reported as 0.6755%. O=C(Cc1cc(F)cc(Cl)c1)N[C@@H]1CCNC[C@H]1O was tested, and the “Percent Effect” value was -5.906%. With Cc1[nH]ncc1CCCNC(=O)N1CCCC(c2nncn2C)C1 (stereo not drawn) the “Percent Effect” value was 131.8%. In the case of Cc1cccc(S(=O)(=O)N2C[C@H]3C[C@H](C(=O)N(C)C)[C@@H](C2)O3)c1, the “Percent Effect” value is reported as -13.43%. For CN(Cc1ccc2c(c1)OCO2)Cc1cscn1, the “Percent Effect” value was 9.115%. O=C(O)C(F)(F)F.O=C(c1ccccc1F)N1CCCn2c(CN3CCCCC3)nnc2C1 was tested, and the “Percent Effect” value was 18.71%. For CC(=O)c1ccc(S(=O)(=O)NCC2CCN(c3cnccn3)CC2)cc1, the “Percent Effect” value was 109.4%. With C[C@@H]1CN(C(=O)CCc2nncn2C)CC[C@@]1(O)C1CCC1 the “Percent Effect” value was -5.246%. With O=C1NCCCCC1NC(=O)C1(c2ccccc2)CCOCC1 (stereo not drawn) the “Percent Effect” value was -10.73%. With O=C(CO[C@@H]1CC[C@H]2[C@H]1OCCN2CC1CCOCC1)N1CCCC1.O=C(O)C(F)(F)F the “Percent Effect” value was -8.196%. For CCOCc1nc2c(c(N3CC=CC3)n1)CCN(CC1CC1)CC2, the “Percent Effect” value was -17.04%. In the case of COc1cc2nc(C)sc2cc1NC(=O)C(C)NC(N)=O (stereo not drawn), the “Percent Effect” value is reported as -2.888%. In the case of Cc1nc(=O)c2ccccc2n1C1=CCN(CC(=O)N2CCCC2)CC1, the “Percent Effect” value is reported as 121.3%. With COc1ccc(CCC2CCCN(C(=O)c3cnc(N)nc3C)C2)cc1 (stereo not drawn) the “Percent Effect” value was 107.8%. With Cc1cn(CC(=O)N(C)Cc2cccc3ncccc23)c(=O)[nH]c1=O the “Percent Effect” value was -19.07%. With Cc1cc(Cc2ccc(F)cc2)cc(C2CCCNC2)n1 (stereo not drawn) the “Percent Effect” value was 73.78%. With CN(C)C(=O)CO[C@H]1CO[C@@]2(CCN(Cc3ccsc3)C2)C1.O=C(O)C(F)(F)F the “Percent Effect” value was -11.41%. For COCc1nc2cc(NCc3sc(C)nc3C)ccc2o1, the “Percent Effect” value was 1.098%. CCC(C)(CC(=O)OC)NCc1c(C)noc1C (stereo not drawn) was tested, and the “Percent Effect” value was -10.12%. With CCOCC1CN(CC2CC2)Cc2cnn(C)c21 (stereo not drawn) the “Percent Effect” value was -17.33%. In the case of O=C(O)C(F)(F)F.O=C1CC2(CCN(CC3CC3)C2)CN1c1cccc(F)c1 (stereo not drawn), the “Percent Effect” value is reported as -1.195%. NC(=O)C1CCN(CC(=O)NCCn2cc(Cl)cn2)CC1 was tested, and the “Percent Effect” value was -2.539%. With Cn1cc(-c2ncnc3c2CCN(C(=O)c2cscn2)CC3)cn1 the “Percent Effect” value was 121.2%. With CN1CCC(c2nccnc2Nc2cnccn2)CC1 the “Percent Effect” value was 94.48%. In the case of CCc1c(C(=O)N2CCN(CC(N)=O)CC2)cnn1C(C)(C)C, the “Percent Effect” value is reported as 15.08%. With CCC(NC(=O)c1c(C(=O)O)cnn1C)c1ccc(C)cc1C (stereo not drawn) the “Percent Effect” value was 109.1%. With Cc1nc(CN2CCCC(Cn3cc(CCO)nn3)C2)c2ccccn12 (stereo not drawn) the “Percent Effect” value was -4.112%. O=C1CCC2(CCNCC2)CN1CCCNc1cccnc1 was tested, and the “Percent Effect” value was -8.003%. With N#CCCN(C(=O)CN1CCCC1C1CCCCC1)c1ccccc1 (stereo not drawn) the “Percent Effect” value was -8.996%. Cc1nc2c(c(NCc3ccccc3)n1)CCN(C(=O)C1CCC1)CC2 was tested, and the “Percent Effect” value was -5.333%. For Cc1ccn(-c2ccc(C(=O)N3CCCC(n4ccnc4)C3)cc2)n1 (stereo not drawn), the “Percent Effect” value was 4.214%. With COc1cccc(CN2CC3(CCNCC3)CCC2=O)c1OC the “Percent Effect” value was -5.805%. For Cc1cnn(CC(C)NCC(=O)NCCc2cccs2)c1 (stereo not drawn), the “Percent Effect” value was -55.8%. For COc1ccccc1CN(Cc1nc(C)no1)C1CC1, the “Percent Effect” value was 102.6%. With CCOC(=O)Cn1c(=O)c(OCC)nc2cnccc21 the “Percent Effect” value was 100.3%. For COCCCN1CC2(CCC1=O)CCN(Cc1cc(C(C)C)no1)CC2, the “Percent Effect” value was -3.554%. With COc1cccc(OCCNCc2c(C)nn(C)c2N(C)C)c1 the “Percent Effect” value was -5.717%. In the case of COc1c(C2CCCN2C(=O)c2ccc(C#N)cc2)c(C)nn1C (stereo not drawn), the “Percent Effect” value is reported as 98.09%. With O=C(NCCNc1ccc(C(F)(F)F)cn1)c1ccc(F)cc1Cl the “Percent Effect” value was 145.5%. O=C(O)C(F)(F)F.O=C(c1cscn1)N1CC[C@@H]2[C@@H]1CCN2C1CCOCC1 was tested, and the “Percent Effect” value was 97.96%. With COc1ccc(OC)c(C(=O)N(C)Cc2ncc(C)c(OC)c2C)c1 the “Percent Effect” value was -4.561%. In the case of O=C1CNc2ncnc(Nc3cnn(Cc4cccc(F)c4)c3)c2N1, the “Percent Effect” value is reported as 115.2%. COCCN(Cc1ccc(F)cc1Cl)C(=O)c1csnn1 was tested, and the “Percent Effect” value was 2.289%. With COCc1cnc2n1CCN(C(=O)c1cc3cc(Cl)ccc3o1)C2C (stereo not drawn) the “Percent Effect” value was 1.755%. For CCc1nc(NS(=O)(=O)c2cc(C)cc(F)c2)no1, the “Percent Effect” value was -9.734%. In the case of COCCN1C(=O)CO[C@H]2CN(S(=O)(=O)c3ccccc3)C[C@H]21, the “Percent Effect” value is reported as 1.954%. With O=C(c1cn(CCN2CCCCC2)nn1)N1CCCCO1 the “Percent Effect” value was -10.33%. Cn1c(SCC2OCCc3ccccc32)n[nH]c1=O (stereo not drawn) was tested, and the “Percent Effect” value was -11.92%. In the case of Cc1ccc(-c2nc(CN3CCc4c(ncn4C)C3)cs2)o1, the “Percent Effect” value is reported as 0.8085%. COc1cc(N2C[C@@H]3COC[C@]3(C(=O)NCc3ccccn3)C2)ncn1 was tested, and the “Percent Effect” value was -14.4%. For COCC(NC(=O)c1cc[nH]n1)c1cccc(C(F)(F)F)c1 (stereo not drawn), the “Percent Effect” value was -1.057%. Cn1cccc1C(=O)NCc1cnc2n1CCN(C(=O)N1CCCC1)C2 was tested, and the “Percent Effect” value was 10.49%. O=C1CCc2cc(S(=O)(=O)NCc3cc4n(n3)CCNC4)ccc2N1 was tested, and the “Percent Effect” value was -63.18%. Cn1c(CN2CCOC(Cn3cncn3)C2)nc2ccccc21 (stereo not drawn) was tested, and the “Percent Effect” value was -24%. Cc1nc[nH]c1CN1CCN(C(=O)c2cccs2)[C@H]2CS(=O)(=O)C[C@H]21 was tested, and the “Percent Effect” value was -2.944%. In the case of CC(=O)c1c(F)cccc1N1CCC(C(N)=O)CC1, the “Percent Effect” value is reported as 16.85%. For Cc1ccc(C(=O)N2CC[C@@]3(O)CCN(C(=O)N(C)C)C[C@H]3C2)cc1Cl, the “Percent Effect” value was -5.057%. For O=C(c1ccc[nH]1)N1CCc2ncc(Cn3cccn3)n2CC1, the “Percent Effect” value was 112.6%. COCCNS(=O)(=O)c1ccc2c(c1)CCN(C(=O)c1cncn1C)C2 was tested, and the “Percent Effect” value was -12.86%. Cc1cc(CN2CCN(C(=O)C3(C#N)CCCCC3)CC2)on1 was tested, and the “Percent Effect” value was -1.898%. In the case of CC(=O)N1CCC2(CC1)CN(C(C)=O)CC21CCNC1=O (stereo not drawn), the “Percent Effect” value is reported as -37.65%. In the case of CCc1ccsc1C(=O)N1CCCN(Cc2cscn2)CC1, the “Percent Effect” value is reported as 140.3%. For COc1ccnc(N2CCN(C(=O)Cc3ccc(C#N)cc3)CC2)n1, the “Percent Effect” value was 1.226%. Cc1cc(C)n(CC2CN(c3ccc(C#N)cn3)CCO2)n1 (stereo not drawn) was tested, and the “Percent Effect” value was 119.8%. In the case of O=C(C1CN(Cc2ccoc2)CC12CCOCC2)N1CCCC1 (stereo not drawn), the “Percent Effect” value is reported as -22.56%. Cc1nc(N2CCC(C(O)c3nccn3C)CC2)c2c(C)noc2n1 (stereo not drawn) was tested, and the “Percent Effect” value was 0.7849%. In the case of Cc1nc2c(c(NCCc3nccs3)n1)CCN(CC1CC1)CC2, the “Percent Effect” value is reported as 100.8%. CS(=O)(=O)Nc1cccc(CNC(=O)CCc2ccsc2)c1 was tested, and the “Percent Effect” value was -4.988%. In the case of CN(C(=O)CCc1ccncc1)C1CCCN(CCc2ccccc2)C1 (stereo not drawn), the “Percent Effect” value is reported as -4.229%. With CCNC(=O)C(C)(C)NC(=O)NCc1cccc(Br)c1 the “Percent Effect” value was 5.794%. With CN(CC1COc2ccccc2O1)C(=O)NCCCn1cncn1 (stereo not drawn) the “Percent Effect” value was -12.38%. For CO[C@H]1CCN(Cc2nccs2)C[C@@H]1Cc1ccccc1, the “Percent Effect” value was 1.604%. CN(C)C[C@H]1CC[C@@H](Cc2ccc3c(cnn3C)c2)O1 was tested, and the “Percent Effect” value was 15.72%. For CS(=O)(=O)N1CCC[C@H]1c1ncnn1-c1ccc2c(c1)OCO2, the “Percent Effect” value was 23.33%. Cc1ccc(C2(O)CCN(Cc3nc(C)n4ccccc34)CC2)nc1 was tested, and the “Percent Effect” value was -9.121%. CC(NC(=O)NCC1(c2ccccc2)CCC1)c1nncn1C (stereo not drawn) was tested, and the “Percent Effect” value was 0.9782%. For CCC[C@H]1CN(S(=O)(=O)c2ccc(CC)s2)C[C@@H]1N, the “Percent Effect” value was -3.149%. For COc1cc(N2C[C@H]3CN(C(=O)c4cnccn4)C[C@H]3C2)ncn1, the “Percent Effect” value was 6.779%. In the case of Cn1cc(-c2nc(CN3CCn4c(nnc4C4CC4)C3)cs2)cn1, the “Percent Effect” value is reported as -10.47%. In the case of CCN(C)C1COC2(CCN(C(=O)c3ccc(Cl)cc3)CC2)C1.O=C(O)C(F)(F)F (stereo not drawn), the “Percent Effect” value is reported as -12.32%. For CCc1c(C(=O)N2CCC(CC(N)=O)CC2)cnn1C(C)(C)C, the “Percent Effect” value was 114.3%. For Cc1cnc(CN2CCCCC2c2nc(-c3ccccc3)no2)cn1 (stereo not drawn), the “Percent Effect” value was 19.76%. COCc1nc2nc(O)c3c(n2n1)NC(=O)CC3c1ccccc1Cl (stereo not drawn) was tested, and the “Percent Effect” value was -6.394%. In the case of CC(=O)N1CCCC2(CCN(c3nncs3)C2)C1 (stereo not drawn), the “Percent Effect” value is reported as -12.49%. With CS(=O)(=O)NCC1(c2ccccc2Br)CC1 the “Percent Effect” value was 1.161%. In the case of Cc1cc(CCC(=O)NCc2nccn2C)ccc1Br, the “Percent Effect” value is reported as 125.4%. In the case of CC(C)(C)OC(=O)NCCC(=O)NCC(O)c1cccc(F)c1 (stereo not drawn), the “Percent Effect” value is reported as -4.021%. With O=S(=O)(C1CC1)N1CCc2ncnc(N3CCOCC3)c2CC1 the “Percent Effect” value was 100.4%. COC(=O)[C@@H]1C[C@@H](NC(=O)CN2C(=O)N(C)Cc3ccccc32)CN1C was tested, and the “Percent Effect” value was -9.28%. In the case of COCCN1C[C@H]2[C@@H](C1)N(Cc1ccc(C)o1)CC[C@H]2OC, the “Percent Effect” value is reported as 6.788%. With Cc1nc(CN2C[C@@H]3CN(C(=O)C4(C#N)CC4)C[C@@H]3C2=O)cs1.O=C(O)C(F)(F)F the “Percent Effect” value was -7.986%. Cc1cc(C(=O)N2CCN(c3nc4c(F)cccc4s3)CC2)no1 was tested, and the “Percent Effect” value was 123.7%. For Cc1ccccc1OCC1CCCN(C(=O)Cc2c[nH]c(=O)[nH]c2=O)C1 (stereo not drawn), the “Percent Effect” value was -4.345%. For CC(Cn1cccn1)NS(=O)(=O)Cc1ccccc1 (stereo not drawn), the “Percent Effect” value was -19.72%. For NS(=O)(=O)NCc1cc(-c2ccco2)n(CC(F)(F)F)n1, the “Percent Effect” value was 112.6%. In the case of Cn1cnc(S(=O)(=O)NCC(C)(O)c2ccc3c(c2)OCO3)c1 (stereo not drawn), the “Percent Effect” value is reported as -0.9964%.

Reference: ChEMBL document CHEMBL3988442, “University of Dundee, Small-Polar-MMV Screening Library” (2021)
